# Records with an inconclusive call do not appear. Entries that show only a call come without a potency. Calls of active or inactive are those of the source. Unless noted, calls follow the shape of the dose curve; as a rule, active = well fitted curve in the direction sought with a large enough effect in the repeat runs; inconclusive = weak or mixed curves; inactive = no such curve, though single readings can be large; an effect the other way counts as inactive or inconclusive.
# Assays:
# [1] = qHTS assay to identify small molecule agonists of the androgen receptor (AR) signaling pathway in the presence of an antagonist - cell viability counter screen (AID 1259379); also: nearly all actives have a fitted effect of over 25% in size; also: potency is read from the fitted curve at half-maximal effect
# Outline: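 Fluorescence from CellTiter-Fluor, added after 15 hr and read 1 hr later, gave cell viability. Cells were MDA-kb2 exposed to compounds (15 concentrations) in the presence of 3.0uM nilutamide at 37C, 0% CO2.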
# [2] = qHTS assay to identify small molecule agonists of the estrogen receptor beta (ER-beta) signaling pathway - cell viability counter screen (AID 1259380); also: nearly all actives have a fitted effect of over 30% in size; also: potency is read from the fitted curve at half-maximal effect
# Outline: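 Same-well viability counter screen. Cells: ER-beta-UAS-bla HEK293T, plated 6 hr before compound, in 2% charcoal-stripped FBS. Compound exposure 16 hr, 37C; viability by CellTiter-Glo luminescence after 30 min at room temperature.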
# [3] = biological target: Androgen receptor (Homo sapiens) (UniProt P10275); experiment: qHTS assay to identify small molecule agonists of the androgen receptor (AR) signaling pathway in the presence of an antagonist (AID 1259381; calls by dose curve; also: nearly all actives have a fitted effect of over 15% in size)
# Chain of Androgen receptor (Homo sapiens) (P10275 whole entry, looked up): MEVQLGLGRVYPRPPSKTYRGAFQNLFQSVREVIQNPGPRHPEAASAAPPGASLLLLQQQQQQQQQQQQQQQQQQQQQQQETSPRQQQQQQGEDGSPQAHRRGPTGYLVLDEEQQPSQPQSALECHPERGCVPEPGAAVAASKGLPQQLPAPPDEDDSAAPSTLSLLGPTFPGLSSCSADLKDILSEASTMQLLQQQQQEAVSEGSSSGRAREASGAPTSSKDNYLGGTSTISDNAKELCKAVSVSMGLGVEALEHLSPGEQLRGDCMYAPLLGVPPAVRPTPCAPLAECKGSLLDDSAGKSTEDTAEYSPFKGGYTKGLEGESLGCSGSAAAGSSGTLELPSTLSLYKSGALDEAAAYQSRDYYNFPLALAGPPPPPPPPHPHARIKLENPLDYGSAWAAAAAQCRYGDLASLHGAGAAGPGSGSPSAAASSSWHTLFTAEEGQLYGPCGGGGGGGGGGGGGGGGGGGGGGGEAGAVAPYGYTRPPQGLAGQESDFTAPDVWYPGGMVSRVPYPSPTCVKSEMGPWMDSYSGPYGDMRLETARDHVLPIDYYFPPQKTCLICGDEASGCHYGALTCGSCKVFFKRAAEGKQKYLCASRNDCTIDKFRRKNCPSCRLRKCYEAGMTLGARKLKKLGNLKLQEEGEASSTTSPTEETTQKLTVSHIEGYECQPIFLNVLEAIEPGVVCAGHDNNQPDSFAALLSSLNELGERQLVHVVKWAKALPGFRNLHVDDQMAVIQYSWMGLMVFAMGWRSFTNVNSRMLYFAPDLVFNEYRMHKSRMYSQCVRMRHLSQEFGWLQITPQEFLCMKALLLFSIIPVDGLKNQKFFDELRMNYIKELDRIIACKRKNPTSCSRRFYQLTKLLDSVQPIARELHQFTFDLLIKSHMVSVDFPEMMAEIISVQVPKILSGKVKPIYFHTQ
# Outline: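 Cells are MDA-kb2 (human breast carcinoma, MMTV-luc, AR/GR responsive). Nilutamide is present at 3.0uM final throughout; compounds are added at 15 concentrations and incubated 16hr at 37C before ONE-Glo luminescence detection.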
# [4] = qHTS assay to identify small molecule antagonists of the estrogen receptor beta (ER-beta) signaling pathway - cell viability counter screen (AID 1259382); also: nearly all actives have a fitted effect of over 55% in size; also: potency is read from the fitted curve at half-maximal effect
# Outline: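 Following a 6 hr plating period, HEK293T cells carrying a UAS-driven beta-lactamase reporter under ER-beta control received compounds and 1nM E2 (final). After 16 hr at 37C and 2 hr substrate loading, CellTiter-Glo luminescence indicated viability.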
# [5] = biological target: Estrogen receptor (Homo sapiens) (UniProt P03372); experiment: qHTS assay to identify small molecule agonists of the estrogen receptor alpha (ER-alpha) signaling pathway in the presence of an antagonist (AID 1259383; calls by dose curve; also: top concentration of the series differs between compounds; nearly all actives have a fitted effect of over 15% in size)
# Chain of Estrogen receptor (Homo sapiens) (P03372 whole entry, looked up): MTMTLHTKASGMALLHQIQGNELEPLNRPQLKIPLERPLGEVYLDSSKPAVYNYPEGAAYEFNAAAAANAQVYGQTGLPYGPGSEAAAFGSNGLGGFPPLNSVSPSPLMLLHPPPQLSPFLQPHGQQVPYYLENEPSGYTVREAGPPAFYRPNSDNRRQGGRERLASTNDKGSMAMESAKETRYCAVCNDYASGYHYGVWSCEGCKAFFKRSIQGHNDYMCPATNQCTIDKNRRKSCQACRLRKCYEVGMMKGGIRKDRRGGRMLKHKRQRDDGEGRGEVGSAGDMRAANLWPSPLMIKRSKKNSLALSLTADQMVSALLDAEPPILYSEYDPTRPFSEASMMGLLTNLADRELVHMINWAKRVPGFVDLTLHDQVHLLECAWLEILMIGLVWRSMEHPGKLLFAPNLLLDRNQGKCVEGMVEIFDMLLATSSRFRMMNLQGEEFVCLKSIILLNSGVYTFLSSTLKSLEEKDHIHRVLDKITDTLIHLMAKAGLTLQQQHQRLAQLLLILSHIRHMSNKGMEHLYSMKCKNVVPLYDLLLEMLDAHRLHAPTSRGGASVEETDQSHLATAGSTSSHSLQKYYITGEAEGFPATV
# Outline: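 Cells are hormone-deprived for 5 days (charcoal-stripped FBS, no phenol red), plated for 24hr, spiked with 10.0nM ICI-182,780, then dosed at 15 concentrations. After 22hr at 37C, ONE-Glo luminescence reports ERE-luciferase activity.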
# [6] = qHTS assay to identify small molecule agonists of the estrogen receptor alpha (ER-alpha) signaling pathway in the presence of an antagonist - cell viability counter screen (AID 1259386);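 also: cells exposed to compounds for 22 h at 37 °C before the viability read; nearly all actives have a fitted effect of over 30% in size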; also: potency is read from the fitted curve at half-maximal effect
# Outline: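 Cells are starved of estrogens for 5 days in charcoal-stripped serum, seeded for 24hr and co-treated with ICI-182,780 (10.0nM final) and test compounds. After 22hr at 37C, viability is read as CellTiter-Fluor fluorescence.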
# [7] = biological target: Progesterone receptor (Homo sapiens) (UniProt P06401); experiment: qHTS assay to identify small molecule agonists of the progesterone receptor (PR) signaling pathway (AID 1346784; calls by dose curve; also: nearly all actives have a fitted effect of over 30% in size)
# Chain of Progesterone receptor (Homo sapiens) (P06401 whole entry, looked up): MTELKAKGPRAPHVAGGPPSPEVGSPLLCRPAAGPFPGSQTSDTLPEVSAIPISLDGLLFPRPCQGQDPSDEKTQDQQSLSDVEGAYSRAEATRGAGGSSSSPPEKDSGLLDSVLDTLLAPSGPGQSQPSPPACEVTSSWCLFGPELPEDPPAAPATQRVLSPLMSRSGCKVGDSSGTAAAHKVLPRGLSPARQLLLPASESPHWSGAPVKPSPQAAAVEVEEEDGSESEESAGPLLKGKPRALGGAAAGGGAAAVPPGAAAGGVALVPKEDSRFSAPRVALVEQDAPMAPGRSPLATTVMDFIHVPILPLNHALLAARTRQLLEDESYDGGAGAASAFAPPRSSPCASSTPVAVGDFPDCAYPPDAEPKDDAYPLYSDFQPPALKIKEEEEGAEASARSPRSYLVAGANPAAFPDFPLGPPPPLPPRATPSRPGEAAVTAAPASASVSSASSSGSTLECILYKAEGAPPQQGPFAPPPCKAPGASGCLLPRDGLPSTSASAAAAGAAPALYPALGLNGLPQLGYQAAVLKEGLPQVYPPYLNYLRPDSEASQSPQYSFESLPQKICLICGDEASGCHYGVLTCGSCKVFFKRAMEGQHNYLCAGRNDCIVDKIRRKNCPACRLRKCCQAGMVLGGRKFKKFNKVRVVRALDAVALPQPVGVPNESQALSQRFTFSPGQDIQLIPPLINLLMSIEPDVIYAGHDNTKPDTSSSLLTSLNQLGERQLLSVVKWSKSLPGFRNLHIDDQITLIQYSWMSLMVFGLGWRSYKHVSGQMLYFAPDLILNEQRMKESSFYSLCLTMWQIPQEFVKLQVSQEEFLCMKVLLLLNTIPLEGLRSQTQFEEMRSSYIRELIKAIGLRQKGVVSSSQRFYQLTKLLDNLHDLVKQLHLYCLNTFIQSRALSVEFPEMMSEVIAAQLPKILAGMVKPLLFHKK
# Outline: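 PR-UAS-bla HEK 293T cells carrying a UAS-driven beta-lactamase reporter were seeded in medium with 2% charcoal-stripped FBS, preincubated 6 hr at 37C, then exposed to compounds in DMSO for 16 hr; agonism was read by LiveBLAzer B/G FRET fluorescence.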
# [8] = biological target: Progesterone receptor (Homo sapiens) (UniProt P06401); experiment: qHTS assay to identify small molecule antagonists of the progesterone receptor (PR) signaling pathway (AID 1346795; active = well fitted inhibition curve with a large enough effect in the signal ratio in the repeat runs, not every such curve was filed as active; the % refers to the signal ratio; also: potency is read from the fitted curve at half-maximal effect)
# Outline: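 PR-UAS-bla HEK293T cells carrying a UAS-driven beta-lactamase reporter were plated in medium with 2% charcoal-stripped FBS and rested 6 hr at 37C. Compounds were added with 1 nM R5020 (final) for 16 hr, then FRET substrate loaded 2 hr at room temperature.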
# [9] = qHTS assay to identify small molecule agonists of the progesterone receptor (PR) signaling pathway - cell viability counter screen (AID 1346799; calls by dose curve; also: nearly all actives have a fitted effect of over 45% in size; also: potency is read from the fitted curve at half-maximal effect)
# Outline: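 PR-UAS-bla HEK293T cells, 3,000 per well in medium with 2% charcoal-stripped FBS, were preincubated 6 hr at 37C, then exposed to compounds for 16 hr; viability was read as CellTiter-Glo luminescence after 30 min at room temperature.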
# [10] = qHTS assay to identify small molecule antagonists of the TGF-beta/Smad signaling pathway - cell viability counter screen (AID 1346824); also: nearly all actives have a fitted effect of over 50% in size
# Outline: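 SBE-bla HEK 293T cells, incubated overnight, then compound plus 0.25 ng/mL TGF-beta1 (stock added) for 5 hr at 37 C. Viability was read in the same wells by CellTiter-Glo luminescence after 30 min at room temperature.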
# [11] = qHTS assay to identify small molecule agonists of the TGF-beta/Smad signaling pathway - cell viability counter screen (AID 1346829); also: top concentration of the series differs between compounds; nearly all actives have a fitted effect of over 45% in size
# Outline: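 After overnight seating at 37 C and 5% CO2, reporter cells got compounds for 5 hr and FRET substrate for 2 hr; cell viability then came from CellTiter-Glo luminescence.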
# [12] = qHTS assay to identify small molecule agonists of the TGF-beta/Smad signaling pathway (AID 1346859; active = well fitted activation curve with a large enough effect in the signal ratio in the repeat runs, not every such curve was filed as active; the % refers to the signal ratio; also: series mostly up to about 77 µM)
# Outline: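 HEK 293T cells stably carrying a beta-lactamase reporter driven by the Smad binding element were seeded overnight, exposed to DMSO-dissolved compounds for 5 hr at 37 C, 5% CO2, then loaded with FRET substrate for 2 hr at room temperature.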
# [13] = biological target: Thyrotropin-releasing hormone receptor (Homo sapiens) (UniProt P34981); experiment: qHTS assay to identify small molecule antagonists of the thyrotropin-releasing hormone receptor (TRHR) signaling pathway (AID 1346877; active = well fitted inhibition curve with a large enough effect in the repeat runs, not every such curve was filed as active; also: series mostly up to about 51 µM)
# Chain of Thyrotropin-releasing hormone receptor (Homo sapiens) (P34981 whole entry, looked up): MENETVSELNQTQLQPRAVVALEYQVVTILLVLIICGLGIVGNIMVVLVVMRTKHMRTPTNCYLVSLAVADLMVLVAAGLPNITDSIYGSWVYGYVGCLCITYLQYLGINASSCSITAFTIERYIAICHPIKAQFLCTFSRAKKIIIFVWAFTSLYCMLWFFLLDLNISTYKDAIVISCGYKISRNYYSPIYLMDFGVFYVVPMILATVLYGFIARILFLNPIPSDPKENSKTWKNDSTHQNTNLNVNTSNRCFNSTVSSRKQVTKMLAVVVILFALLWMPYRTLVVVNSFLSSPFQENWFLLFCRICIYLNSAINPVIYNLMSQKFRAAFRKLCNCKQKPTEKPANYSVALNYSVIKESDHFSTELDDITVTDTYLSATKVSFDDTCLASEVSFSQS
# Outline: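 Cells (TRHR-HEK293) are plated and kept 18 h at 37 °C/5% CO2. A calcium-sensitive dye is added for 2 h, compound follows for 5 min at room temperature, and TRH is then given at 1 nM final.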
# [14] = biological target: Thyrotropin-releasing hormone receptor (Homo sapiens) (UniProt P34981); experiment: qHTS assay to identify small molecule agonists of the thyrotropin-releasing hormone receptor (TRHR) signaling pathway (AID 1346891; calls by dose curve; also: series mostly up to about 58 µM)
# Outline: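 TRHR-expressing HEK293 cells were plated 18 h at 37 °C/5% CO2, loaded with calcium dye 2 h at 37 °C, then given compound in DMSO; fluorescence was read kinetically for 3 min at 1 s intervals.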
# [15] = biological target: Estrogen receptor beta (Homo sapiens) (UniProt Q92731); experiment: qHTS assay to identify small molecule agonists of the estrogen receptor beta (ER-beta) signaling pathway (AID 1259377; active = well fitted activation curve with a large enough effect in the signal ratio in the repeat runs, not every such curve was filed as active; the % refers to the signal ratio)
# Chain of Estrogen receptor beta (Homo sapiens) (Q92731 whole entry, looked up): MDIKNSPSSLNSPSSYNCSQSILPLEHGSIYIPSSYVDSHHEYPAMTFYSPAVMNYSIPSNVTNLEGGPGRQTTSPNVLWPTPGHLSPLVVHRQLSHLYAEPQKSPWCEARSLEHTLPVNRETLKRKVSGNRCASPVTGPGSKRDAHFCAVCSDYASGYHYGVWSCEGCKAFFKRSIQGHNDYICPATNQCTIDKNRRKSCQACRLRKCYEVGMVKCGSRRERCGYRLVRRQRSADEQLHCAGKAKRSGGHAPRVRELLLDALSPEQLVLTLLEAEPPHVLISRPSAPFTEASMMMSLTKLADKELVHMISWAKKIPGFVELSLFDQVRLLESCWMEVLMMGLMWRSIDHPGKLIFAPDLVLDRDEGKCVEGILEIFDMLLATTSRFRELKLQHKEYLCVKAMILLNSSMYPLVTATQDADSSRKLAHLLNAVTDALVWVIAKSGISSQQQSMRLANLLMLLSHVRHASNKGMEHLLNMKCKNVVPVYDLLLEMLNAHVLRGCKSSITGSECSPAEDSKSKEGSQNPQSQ
# Outline: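 ER-beta-UAS-bla HEK293T (GripTite) cells carrying a UAS-driven beta-lactamase reporter, in medium with 2% charcoal-stripped FBS, were exposed to compounds for 16 hr at 37C; LiveBLAzer B/G FRET substrate was then added and fluorescence read after 2 hours at room temperature.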
# [16] = qHTS assay to identify small molecule agonists or antagonists of the thyroid stimulating hormone receptor (TSHR) signaling pathway - wild type cell line counter screen (AID 1259384; calls by dose curve)
# Outline: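 Wild-type Hek293 cells, 800/well, 18 h at 37C, then compound with Ro20-1724 for 30 min RT. cAMP by HTRF (cAMP-d2/anti-cAMP cryptate), 1 h RT, fluorescence read. 15 concentrations, triplicates.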
# [17] = biological target: Thyrotropin receptor (Homo sapiens) (UniProt P16473); experiment: qHTS assay to identify small molecule antagonists of the thyroid stimulating hormone receptor (TSHR) signaling pathway (AID 1259385; calls by dose curve; also: nearly all actives have a fitted effect of over 20% in size)
# Chain of Thyrotropin receptor (Homo sapiens) (P16473 whole entry, looked up): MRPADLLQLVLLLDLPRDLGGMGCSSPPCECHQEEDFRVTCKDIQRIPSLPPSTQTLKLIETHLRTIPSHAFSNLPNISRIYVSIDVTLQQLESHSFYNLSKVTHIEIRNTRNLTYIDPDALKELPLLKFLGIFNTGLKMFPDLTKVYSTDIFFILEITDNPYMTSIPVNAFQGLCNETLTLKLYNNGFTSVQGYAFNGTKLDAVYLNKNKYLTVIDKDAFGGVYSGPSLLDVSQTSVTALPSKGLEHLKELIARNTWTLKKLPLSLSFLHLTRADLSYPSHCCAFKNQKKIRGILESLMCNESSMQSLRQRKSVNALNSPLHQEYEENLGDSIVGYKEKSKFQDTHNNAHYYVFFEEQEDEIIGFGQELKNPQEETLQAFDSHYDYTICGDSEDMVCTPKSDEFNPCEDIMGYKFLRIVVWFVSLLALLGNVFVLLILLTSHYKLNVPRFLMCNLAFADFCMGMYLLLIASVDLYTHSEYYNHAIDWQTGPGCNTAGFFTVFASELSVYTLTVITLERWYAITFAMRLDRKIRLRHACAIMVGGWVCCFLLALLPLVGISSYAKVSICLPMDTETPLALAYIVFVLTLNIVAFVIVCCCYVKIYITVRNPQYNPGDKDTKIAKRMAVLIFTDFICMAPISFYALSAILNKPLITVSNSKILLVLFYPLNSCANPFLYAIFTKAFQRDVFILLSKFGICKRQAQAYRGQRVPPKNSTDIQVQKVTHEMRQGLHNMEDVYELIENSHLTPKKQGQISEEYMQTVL
# Outline: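 TSHR-HEK293 cells (800/well) plated 18 h, then compounds with Ro20-1724 and TSH at 1.5 ng/mL final, 30 min at room temperature. cAMP quantified by HTRF (cAMP-d2/anti-cAMP-cryptate, 1 h); 15 concentrations in triplicate.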
# [18] = qHTS assay to identify small molecule antagonists of the progesterone receptor (PR) signaling pathway - cell viability counter screen (AID 1346798); also: nearly all actives have a fitted effect of over 50% in size; also: potency is read from the fitted curve at half-maximal effect
# Outline: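 PR-UAS-bla HEK293T cells in medium with 2% charcoal-stripped FBS were treated with compounds plus R5020 for 16 hr at 37C. Cell viability was then read by CellTiter-Glo luminescence after 30 min at room temperature in the same wells.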
# [19] = biological target: Estrogen receptor beta (Homo sapiens) (UniProt Q92731); experiment: qHTS assay to identify small molecule antagonists of the estrogen receptor beta (ER-beta) signaling pathway (AID 1259378; active = well fitted inhibition curve with a large enough effect in the signal ratio in the repeat runs, not every such curve was filed as active; the % refers to the signal ratio; also: potency is read from the fitted curve at half-maximal effect)
# Outline: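 ER-beta-UAS-bla HEK293T cells in 2% charcoal-stripped FBS medium treated with compound plus 1nM final 17-beta-estradiol for 16 hr at 37C. Beta-lactamase reporter read by FRET substrate fluorescence after 2 hours at room temperature.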
SMILES,Potency [1],Potency [2],Potency [3],Potency [4],Potency [5],Potency [6],Potency [7],Potency [8],Potency [9],Potency [10],outcome [11],Potency [12],outcome [13],Potency [14],Potency [15],Potency [16],Potency [17],Potency [18],Potency [19]
CN1CCC(=C2c3ccccc3Sc3ccccc32)CC1,inactive,23.7 µM (active),inactive,21.1 µM (active),inactive,inactive,inactive,23.7 µM (active),inactive,inactive,inactive,inactive,inactive,inactive,–,–,–,–,–
C=C(C)C(=O)OCCOCC,inactive,–,–,inactive,inactive,–,inactive,inactive,inactive,inactive,inactive,inactive,inactive,inactive,inactive,inactive,inactive,inactive,–
CCOC(=O)C1=C[C@]2(CC)CCCN3CCc4c(n1c1ccccc41)[C@@H]32,inactive,26.6 µM (active),–,inactive,–,inactive,inactive,23.7 µM (active),inactive,inactive,–,inactive,inactive,inactive,–,inactive,inactive,inactive,–
Nc1ccc(S(=O)(=O)Nc2ccccc2)cc1,inactive,inactive,–,inactive,–,inactive,–,inactive,inactive,inactive,–,inactive,inactive,inactive,–,inactive,inactive,inactive,–
COc1cc2c(cc1OC)C(C(C(=O)N(CCc1ccc(OC)c(OC)c1OC)CCc1ccc(OC)c(OC)c1OC)c1ccccc1)=NCC2 (stereo unspecified),–,inactive,–,inactive,–,–,–,inactive,–,inactive,inactive,inactive,inactive,inactive,inactive,inactive,inactive,–,–
CCCCCC[C@@H](O)C/C=C\CCCCCCCC(=O)OC,inactive,inactive,inactive,inactive,inactive,inactive,inactive,inactive,inactive,inactive,inactive,inactive,inactive,inactive,–,inactive,inactive,inactive,–
O=C(O)c1nc(Cl)c(Cl)c(Cl)c1Cl,inactive,–,–,inactive,–,–,–,–,inactive,inactive,inactive,–,inactive,inactive,–,inactive,inactive,inactive,–
CC(C)Cc1ccc(C(C)C(=O)OCc2ccccn2)cc1 (stereo unspecified),inactive,inactive,–,inactive,inactive,inactive,inactive,–,inactive,inactive,inactive,inactive,–,inactive,–,inactive,–,inactive,–
CC1=CC[C@H](C(C)C)C=C1,inactive,–,–,inactive,inactive,inactive,–,inactive,inactive,inactive,inactive,inactive,–,–,–,–,–,inactive,–
CN(C)CCN(Cc1ccc(Cl)cc1)c1ccccn1,inactive,33.5 µM (active),–,–,–,inactive,inactive,inactive,inactive,inactive,inactive,inactive,inactive,inactive,–,inactive,inactive,–,–
CC(C)OC(=O)C(C)N(C(=O)c1ccccc1)c1ccc(F)c(Cl)c1 (stereo unspecified),inactive,inactive,–,inactive,–,inactive,inactive,24.3 µM (active),–,inactive,–,inactive,inactive,inactive,inactive,–,–,–,–
CCOc1ccc(N=Nc2ccc(/C=C/c3ccc(N=Nc4ccc(OCC)cc4)cc3S(=O)(=O)O)c(S(=O)(=O)O)c2)cc1,21.4 µM (active),inactive,–,inactive,–,38 µM (active),inactive,inactive,inactive,inactive,inactive,inactive,inactive,inactive,–,inactive,inactive,inactive,–
COc1cc2nc(Cl)nc(N)c2cc1OC,inactive,inactive,inactive,inactive,inactive,inactive,inactive,inactive,–,inactive,inactive,inactive,inactive,inactive,–,–,–,inactive,–
O=C1OC(CN2CCOCC2)CN1/N=C/c1ccc([N+](=O)[O-])o1 (stereo unspecified),–,inactive,inactive,inactive,inactive,–,inactive,inactive,inactive,inactive,inactive,inactive,–,–,inactive,inactive,inactive,inactive,inactive
O=C(O)c1ccc(-n2nc(-c3ccccc3O)nc2-c2ccccc2O)cc1,inactive,inactive,–,inactive,inactive,inactive,inactive,6.68 µM (active),inactive,inactive,inactive,inactive,inactive,inactive,–,–,–,inactive,–
C=C(C)C(=O)OCCO,inactive,inactive,–,inactive,inactive,inactive,inactive,inactive,inactive,inactive,inactive,inactive,inactive,inactive,–,inactive,inactive,inactive,–
CCNc1cc(O)ccc1C,inactive,inactive,–,inactive,inactive,inactive,inactive,inactive,inactive,inactive,inactive,inactive,inactive,inactive,–,inactive,–,inactive,inactive
Clc1ccc(Cn2c(CN3CCCC3)nc3ccccc32)cc1,inactive,–,–,–,–,inactive,–,–,7.5 µM (active),inactive,inactive,inactive,inactive,inactive,inactive,inactive,–,6.68 µM (active),11.9 µM (active)
NC(=O)C(c1ccccc1)(c1ccccc1)[C@@H]1CCN(CCc2ccc3c(c2)CCO3)C1,inactive,inactive,–,inactive,inactive,inactive,–,–,inactive,–,inactive,inactive,inactive,inactive,–,inactive,inactive,inactive,–
CCCCC(CC)CN1C(=O)C2C3C=CC(C3)C2C1=O (stereo unspecified),inactive,–,–,inactive,inactive,–,inactive,34.4 µM (active),inactive,inactive,inactive,inactive,inactive,inactive,inactive,inactive,inactive,inactive,–

# — PubChem BioAssay (Tox21)
